Several values for one entry are separate records, joined by “and”; a condition that tells them apart may be missing. Equal values may be shown once. About 83,000 compounds went through this panel and 20% of them were active in at least one assay; those are over-represented in the sample as a whole.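 A percent growth of 40 corresponds to 60% growth inhibition; 0 means no net growth; -100 means all cells died. Active threshold: below 10.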 Activity calls are given as the source filed them.
Assays:
Assay in all cases: NCI-60 one-dose screen, 48 h (100 = growth as untreated, 0 = no growth, -100 = all killed)
Conditions in all cases: 10 µM unless noted
[1] = tested on: T-47D breast
[2] = tested on: BT-549 breast
[3] = tested on: MDA-MB-435 melanoma
[4] = tested on: SW-620 colon
[5] = tested on: MCF7 breast
[6] = tested on: HCT-116 colon
[7] = tested on: HCC-2998 colon
[8] = tested on: KM12 colon

Structure (SMILES)	growth [1]	growth [2]	growth [3]	growth [4]	growth [5]	growth [6]	growth [7]	growth [8]
CCOC(=O)N(O)c1ccc(/C=C/c2ccccc2)cc1	11.2% (inactive) and 5.56% (active)	78.1% (inactive) and 69.9% (inactive)	84.6% (inactive) and 84.1% (inactive)	60.2% (inactive) and 46.6% (inactive)	8.37% (active) and 10.4% (inactive)	11.2% (inactive) and 17.6% (inactive)	59.3% (inactive) and 66.4% (inactive)	78.5% (inactive) and 64.9% (inactive)
COc1ccccc1/C=C1\COc2ccc(O)cc2C1=O	82.8% (inactive)	76.2% (inactive)	14.9% (inactive)	9.45% (active)	12.8% (inactive)	42% (inactive)	113% (inactive)	16.6% (inactive)
NC(N)=NC(N)=NCCCc1ccco1	106% (inactive)	115% (inactive)	110% (inactive)	94.5% (inactive)	106% (inactive)	108% (inactive)	106% (inactive)	101% (inactive)
COc1cc(OC)cc(-c2ccc(-c3ccc(C(=N)N)cn3)s2)c1	96.7% (inactive)	95.1% (inactive)	82.5% (inactive)	5.08% (active)	13% (inactive)	-12.6% (active)	56.1% (inactive)	40.7% (inactive)
c1ccc(-c2cc(-c3cc(-c4ccccc4)on3)no2)cc1	85.2% (inactive)	99.4% (inactive)	102% (inactive)	51.5% (inactive)	49.1% (inactive)	41.8% (inactive)	94.2% (inactive)	92.8% (inactive)
Nc1n[nH]c2cccc(C#Cc3cccc(NC(=O)c4ccc(N5CCOCC5)c(C(F)(F)F)c4)c3)c12	-0.951% (active)	14.2% (inactive)	19.2% (inactive)	21.5% (inactive)	25.6% (inactive)	2.84% (active)	6.77% (active)	21.4% (inactive)
O=C(Cn1cc(CN2CCN(c3ccnc4cc(Cl)ccc34)CC2)nn1)Nc1cccc([N+](=O)[O-])c1	75% (inactive)	85.6% (inactive)	98.7% (inactive)	95% (inactive)	89.1% (inactive)	101% (inactive)	106% (inactive)	85.4% (inactive)
Cc1c(C(C)(C)O)cn2ncnc(Oc3ccc(NC(=O)Nc4ccc(Cl)c(C(F)(F)F)c4)cc3)c12	21.8% (inactive)	58% (inactive)	37.4% (inactive)	62% (inactive)	25.2% (inactive)	28.6% (inactive)	85.7% (inactive)	24.8% (inactive)
CCOC(=O)c1cc2c(n1Cc1cc(OC)cc(OC)c1Br)-c1nc(NC(C)=O)sc1CCC2	38.5% (inactive)	92.9% (inactive)	83.9% (inactive)	81.3% (inactive)	57.6% (inactive)	78.2% (inactive)	72.7% (inactive)	67.6% (inactive)
CCCCCCCCCCCCCCCCCCn1cc(COc2ccc(C=O)cc2)nn1	88.6% (inactive)	100% (inactive)	109% (inactive)	104% (inactive)	92.8% (inactive)	76.8% (inactive)	99.8% (inactive)	86.3% (inactive)
NC(=O)c1c(NC(=O)/C=C/c2cccs2)sc2c1CCC(=O)C2	16.2% (inactive)	20.1% (inactive)	14.2% (inactive)	15.1% (inactive)	14.1% (inactive)	8.1% (active)	85.2% (inactive)	14.8% (inactive)
O=C(NNc1ccccc1)c1ccccc1	56.5% (inactive) and 36.8% (inactive)	105% (inactive) and 72.2% (inactive)	69.4% (inactive)	57.1% (inactive) and 45.7% (inactive)	82.9% (inactive) and 90.4% (inactive)	79.6% (inactive) and 68.5% (inactive)	85.6% (inactive)	33.5% (inactive)
O=c1c(/C=C/c2ccco2)nnc2sc(Nc3ccc(Cl)cc3)nn12	88.2% (inactive)	99.9% (inactive)	100% (inactive)	103% (inactive)	82.5% (inactive)	99% (inactive)	96.3% (inactive)	103% (inactive)
CCCN1C(=O)/C(=c2\sc3n(c2=O)NC2C(N=3)N(CC)C(=O)N2CC)c2ccccc21 (configuration not stated)	26.2% (inactive)	62.8% (inactive)	-10.6% (active)	31.5% (inactive)	17.5% (inactive)	15.6% (inactive)	30.4% (inactive)	30.3% (inactive)

Source: PubChem BioAssay (NCI)
